From PubChem BioAssay come the findings set out here.

Records with an inconclusive call do not appear. Active and inactive are the calls of the source.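 The calls were made as follows, unless noted: active = inhibition above the screen-wide mean plus 3 SD, about 51%; inactive = the rest.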

Assay [1] can be described thus: yeast TOR pathway RPL19A-GFP modulators, primary screen, cell-based, S. cerevisiae, multiplex flow cytometry (AID 1862; in the data active = percent of DMSO control GFP below about 86%;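 also: lower values mimic rapamycin by blocking the RPL19A rise seen in DMSO cells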). The following applies: S. cerevisiae RPL19A-GFP strain, flow cytometry fluorescence, 3 h; at 10 µM; stronger effect = lower value. (In general: A flow cytometer gives signals particle by particle.)
Assay [2] in a line: modulators of MEP2-GFP levels in yeast, primary screen, S. cerevisiae, multiplex flow cytometry (AID 1867;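 active = GFP response, as percent of the DMSO control, above the screen-wide mean plus 3 SD, about 139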;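 also: median GFP channel fluorescence of barcode-gated MEP2-GFP cells measured by flow cytometry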). The following applies: S. cerevisiae MEP2-GFP strain, 3 h, at 10 µM, stronger effect = higher value, 100% means same as DMSO wells.
The nature of assay [3]: modulators of CIT2-GFP expression in yeast, primary screen, S. cerevisiae, GFP fusion, multiplex flow cytometry (AID 1870;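 active = percent response above a set limit, the screen-wide mean plus 3 SD, cut at about 130% in these data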;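 also: barcoded CIT2-GFP strain pooled with four other GFP strains with rapamycin as positive control; median GFP fluorescence per well over plate mean of DMSO wells so 100% = DMSO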). The following applies: 3 h, at 10 µM, stronger effect = higher value.
Assay [4] in a line: modulators of LAP4-GFP expression in yeast, primary screen, S. cerevisiae, multiplex flow cytometry (AID 1873;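 active = GFP signal, as percent of the solvent control, above the screen mean plus 3 SD, about 149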). The following applies: 3 h, at 10 µM, stronger effect = higher value.
Assay [5] can be described thus: modulators of AGP1-GFP expression in yeast TOR pathway, primary screen, cell-based, multiplex flow cytometry, S. cerevisiae (AID 1887;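 active = GFP signal above the screen-wide mean plus 3 SD, that is over about 124.5% of the solvent control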;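 also: AGP1-GFP fusion strain of S. cerevisiae within a five-strain barcoded multiplex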). The following applies: 3 h, at 10 µM, stronger effect = higher value.
Assay [6] is described as follows: inhibitors of CD8+ T cell-vesicle binding, pilot screen, LFA-1/ICAM-1 modulator project, MLPCN validation set, flow cytometry (AID 2523;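 active = response below a set limit, under 55% cells CD8-positive and vesicle-bound, and CD8 cells' 90th-percentile brightness under 279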;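 as to vesicle binding response: mean PE anti-B7-1 fluorescence of CD8+ cells relative to row control; 100% = QL9-loaded vesicles with DMSO vehicle in the same plate row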). The following applies: 2C mouse CD8+ T cells, at 7 µM, stronger effect = lower value; double positive events: measured here: CD8+/vesicle+ event percentage.
Assay [7] addresses Integrin beta-1 (Homo sapiens) + Integrin alpha-4 (Homo sapiens) (UniProt P13612+P05556). Nature of the assay: inhibition of HUTS-21 binding to VLA-4, pilot screen, VLA-4 allosteric modulator project, U937 cells, HUTS-21 mAb, flow cytometry, validation set (AID 2674;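 active = inhibition above 50%, about 3 SD of the validation set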;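 also: antibody binding induced by the VLA-4 ligand LDV present at three times its Kd; 0% = LDV ligand with antibody and no compound and 100% = antibody without LDV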). The following applies: HUTS-21 LIBS mAb binding, at 6.7 µM, stronger effect = higher value, binding induced by LDV ligand.

A short description of assay [8]: superoxide lowering in aged yeast cells, pilot screen, validation compound set (AID 2706;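 active = superoxide response below 65% of plate, a cut near 3 SD across the whole screen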;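 also: yeast exposed to compound for one week at 30 degrees C before staining; 100% = mean of all compound wells on the same plate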). The following applies: S. cerevisiae aging, superoxide DHE fluorescence; at 10 µM; stronger effect = lower value.
The target in assay [9] is Beta-adrenergic receptor kinase 1 (Homo sapiens) (UniProt P25098). Nature of the assay: GRK2 binders displacing RNA aptamer, biochemical, validation, human GRK2, bead flow cytometry (AID 488806;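 active = aptamer binding inhibition above 30%, about 3 SD of noise from non-fluorescent compounds; inactive = inhibition at or below 30%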). The following applies: bead-bound GRK2, FAM-aptamer displacement, at 10 µM, stronger effect = higher value.
Sequence of Beta-adrenergic receptor kinase 1 (Homo sapiens) (P25098 whole entry, looked up): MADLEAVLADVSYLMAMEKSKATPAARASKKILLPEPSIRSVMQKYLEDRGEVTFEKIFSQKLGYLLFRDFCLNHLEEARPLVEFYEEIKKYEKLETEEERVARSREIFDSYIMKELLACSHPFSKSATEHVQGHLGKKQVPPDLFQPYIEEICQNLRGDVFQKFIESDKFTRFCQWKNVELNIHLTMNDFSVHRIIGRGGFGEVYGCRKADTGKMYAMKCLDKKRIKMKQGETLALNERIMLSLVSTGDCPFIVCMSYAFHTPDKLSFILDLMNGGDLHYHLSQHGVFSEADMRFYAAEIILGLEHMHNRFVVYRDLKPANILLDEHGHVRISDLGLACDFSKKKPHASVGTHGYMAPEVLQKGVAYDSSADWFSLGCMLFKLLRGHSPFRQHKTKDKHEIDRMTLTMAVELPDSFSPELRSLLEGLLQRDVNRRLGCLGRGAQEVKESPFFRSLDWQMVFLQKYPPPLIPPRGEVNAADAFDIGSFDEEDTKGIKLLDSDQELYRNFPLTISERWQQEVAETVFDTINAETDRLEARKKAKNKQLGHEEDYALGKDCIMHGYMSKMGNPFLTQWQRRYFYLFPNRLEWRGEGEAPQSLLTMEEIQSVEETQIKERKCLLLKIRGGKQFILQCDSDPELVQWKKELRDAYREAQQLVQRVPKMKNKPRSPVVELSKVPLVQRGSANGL
In assay [10] the target is Beta-2 adrenergic receptor (Homo sapiens) (UniProt P07550). Nature of the assay: beta2AR agonists driving receptor internalization, pilot screen, cell-based, FAP fluorogen, flow cytometry, validation set (AID 504459;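 active = percent response above 42, roughly 3 SD of non-fluorescent test compounds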;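 also: agonist-driven loss of surface beta2AR via internalization measured by FAP dye flow cytometry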). The following applies: Am2.2-beta2AR cells, FAP surface receptor flow cytometry; at 10 µM; stronger effect = higher value.
Sequence of Beta-2 adrenergic receptor (Homo sapiens) (P07550 whole entry, looked up): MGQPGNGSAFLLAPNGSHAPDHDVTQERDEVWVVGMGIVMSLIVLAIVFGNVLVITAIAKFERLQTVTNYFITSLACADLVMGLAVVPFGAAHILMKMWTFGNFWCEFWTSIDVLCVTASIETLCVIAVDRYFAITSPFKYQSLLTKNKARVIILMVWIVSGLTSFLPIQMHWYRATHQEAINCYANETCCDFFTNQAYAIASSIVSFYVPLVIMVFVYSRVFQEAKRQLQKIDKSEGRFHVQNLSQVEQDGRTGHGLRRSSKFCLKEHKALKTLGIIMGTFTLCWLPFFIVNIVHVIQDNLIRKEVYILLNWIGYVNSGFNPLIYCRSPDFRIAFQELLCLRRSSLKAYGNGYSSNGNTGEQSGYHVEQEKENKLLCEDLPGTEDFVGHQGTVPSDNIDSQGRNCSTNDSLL
Assay [11] addresses AP-2 complex subunit beta (Homo sapiens) (UniProt P63010). Kind of assay: inhibitors of arrestin peptide binding to AP2, pilot screen, biochemical, validation set, GST-AP2 beads, flow cytometry (AID 504541;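 active = inhibition above 54%, about 3 SD of non-fluorescent compounds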;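 also: AP2 carries R879A mutation and is captured from E. coli lysate; bead-bound FITC arrestin peptide fluorescence measuring arrestin peptide binding to AP2; 0% = DMSO wells and 100% = excess unlabeled arrestin peptide control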). The following applies: FITC arrestin peptide, at 10 µM, stronger effect = higher value, AP2 beta2 appendage fragment, R879A mutant.
Assay [12] is described as follows: yeast V-ATPase proton transport modulators, S. cerevisiae, pHLuorin, HTS validation (AID 504600; in the data active = response above about 15%;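 also: plate controls were DMSO for no effect and reference compound for full effect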). The following applies: S. cerevisiae pHLuorin cytosolic pH, at 10 µM, stronger effect = higher value.
Assay [13] concerns anti-desmoglein-3 scFv antibody binding to human DSG3. Nature of the assay: inhibitors of anti-DSG3 scFv binding to DSG3, pilot screen, biochemical, validation compound set, bead-based, flow cytometry (AID 588368;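 active = binding below the plate cutoff, the plate median minus 3 SD, with a reading above zero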;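 also: signal is the median channel fluorescence of bead-bound GFP antibody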). The following applies: Protein G beads, DSG3-Fc, scFv-GFP binding, at 10 µM, stronger effect = lower value.
Assay [14] in a line: inhibitors of fungal efflux pumps CDR1, CDR2, MDR1, pilot screen, validation compound set, multiplex, phenotypic (AID 588506;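 active = efflux inhibition above 0.42, the validation set average plus 4 SD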;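 also: Nile Red retained in cells so higher fluorescence means more efflux inhibition; 0 = negative control wells and 1 = enniatin B 25 µM full block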). The following applies: S. cerevisiae pump-expressing triplex, Nile Red efflux flow cytometry; at 10 µM; stronger effect = higher value; the pumps come from Candida albicans.
Assay [15] has as its target ATP-binding cassette sub-family B member 6 (Homo sapiens) (UniProt Q9NP58). Kind of assay: ABCB6 transporter inhibitors, pilot screen, K562-ABCB6 cells, flow cytometry, validation set (AID 588550).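 Also: 0% = DMSO wells and 100% = benzethonium chloride 70 µM positive control.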 The following applies: K562-ABCB6 porphyrin accumulation, 1 h, at 10 µM, stronger effect = higher value.
Assay [16] in a line: promoters of myeloid differentiation in arrested cells, primary screen, cell-based, GFP/MAC1 double positive, flow cytometry, validation set (AID 588685;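 active = differentiation response of at least 50%, scaled between solvent and reference control, from cells with both markers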;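 also: compound exposure lasts four days before antibody staining and flow analysis; 0% = DMSO wells and 100% = 5 µM fulvestrant positive control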). The following applies: ER-HoxA9 marrow cells, stronger effect = higher value, normalized: vehicle 0, fulvestrant 100.

Sequence of AP-2 complex subunit beta (Homo sapiens) (P63010 whole entry, looked up, the tested form may be a part, one chain of several): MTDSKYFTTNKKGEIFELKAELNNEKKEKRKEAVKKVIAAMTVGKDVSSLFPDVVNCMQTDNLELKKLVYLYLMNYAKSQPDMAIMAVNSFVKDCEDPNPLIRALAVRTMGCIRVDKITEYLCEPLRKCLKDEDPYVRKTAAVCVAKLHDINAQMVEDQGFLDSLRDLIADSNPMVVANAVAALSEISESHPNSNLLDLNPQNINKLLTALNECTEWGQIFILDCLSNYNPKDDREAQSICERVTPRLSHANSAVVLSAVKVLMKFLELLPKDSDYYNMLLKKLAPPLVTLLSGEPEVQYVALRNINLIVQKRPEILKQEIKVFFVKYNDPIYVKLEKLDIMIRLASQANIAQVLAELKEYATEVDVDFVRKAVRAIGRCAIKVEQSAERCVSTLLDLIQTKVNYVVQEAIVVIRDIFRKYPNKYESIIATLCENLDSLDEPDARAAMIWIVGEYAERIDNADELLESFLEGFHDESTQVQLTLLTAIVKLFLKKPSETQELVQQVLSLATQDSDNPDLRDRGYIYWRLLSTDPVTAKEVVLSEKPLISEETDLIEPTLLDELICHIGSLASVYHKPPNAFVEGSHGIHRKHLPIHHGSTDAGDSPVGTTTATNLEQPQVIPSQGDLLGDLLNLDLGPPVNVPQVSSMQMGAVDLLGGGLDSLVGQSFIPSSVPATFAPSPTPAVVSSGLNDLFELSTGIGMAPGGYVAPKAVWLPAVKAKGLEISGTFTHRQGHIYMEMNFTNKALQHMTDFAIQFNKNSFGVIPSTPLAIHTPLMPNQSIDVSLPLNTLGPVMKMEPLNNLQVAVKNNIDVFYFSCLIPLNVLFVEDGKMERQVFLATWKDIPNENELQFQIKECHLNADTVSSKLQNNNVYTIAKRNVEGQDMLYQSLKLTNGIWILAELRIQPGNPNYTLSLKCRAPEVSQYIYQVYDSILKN
Sequence of ATP-binding cassette sub-family B member 6 (Homo sapiens) (Q9NP58 whole entry, looked up): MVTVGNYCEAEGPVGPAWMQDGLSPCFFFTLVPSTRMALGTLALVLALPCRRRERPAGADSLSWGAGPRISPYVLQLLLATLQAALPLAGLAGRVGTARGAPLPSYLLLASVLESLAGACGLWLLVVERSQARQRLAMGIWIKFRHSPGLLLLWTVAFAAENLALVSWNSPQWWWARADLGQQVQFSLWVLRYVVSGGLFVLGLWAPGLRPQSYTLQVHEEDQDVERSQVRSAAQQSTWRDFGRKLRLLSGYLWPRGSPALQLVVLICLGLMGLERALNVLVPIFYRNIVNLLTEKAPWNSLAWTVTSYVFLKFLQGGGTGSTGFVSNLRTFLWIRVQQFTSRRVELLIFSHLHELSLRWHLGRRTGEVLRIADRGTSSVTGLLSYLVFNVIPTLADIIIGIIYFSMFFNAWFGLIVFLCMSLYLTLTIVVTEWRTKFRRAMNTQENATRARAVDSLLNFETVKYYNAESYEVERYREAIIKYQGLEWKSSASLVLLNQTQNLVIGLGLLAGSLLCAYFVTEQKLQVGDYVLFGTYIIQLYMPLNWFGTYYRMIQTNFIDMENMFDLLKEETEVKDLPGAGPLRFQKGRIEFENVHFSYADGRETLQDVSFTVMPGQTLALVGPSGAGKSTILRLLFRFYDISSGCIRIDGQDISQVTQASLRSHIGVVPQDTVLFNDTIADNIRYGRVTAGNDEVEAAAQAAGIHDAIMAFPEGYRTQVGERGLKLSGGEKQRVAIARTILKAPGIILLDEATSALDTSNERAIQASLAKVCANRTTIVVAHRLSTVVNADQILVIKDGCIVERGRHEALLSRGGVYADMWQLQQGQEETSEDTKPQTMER
Sequence of Integrin beta-1 (Homo sapiens) + Integrin alpha-4 (Homo sapiens) (P05556 whole entry, looked up): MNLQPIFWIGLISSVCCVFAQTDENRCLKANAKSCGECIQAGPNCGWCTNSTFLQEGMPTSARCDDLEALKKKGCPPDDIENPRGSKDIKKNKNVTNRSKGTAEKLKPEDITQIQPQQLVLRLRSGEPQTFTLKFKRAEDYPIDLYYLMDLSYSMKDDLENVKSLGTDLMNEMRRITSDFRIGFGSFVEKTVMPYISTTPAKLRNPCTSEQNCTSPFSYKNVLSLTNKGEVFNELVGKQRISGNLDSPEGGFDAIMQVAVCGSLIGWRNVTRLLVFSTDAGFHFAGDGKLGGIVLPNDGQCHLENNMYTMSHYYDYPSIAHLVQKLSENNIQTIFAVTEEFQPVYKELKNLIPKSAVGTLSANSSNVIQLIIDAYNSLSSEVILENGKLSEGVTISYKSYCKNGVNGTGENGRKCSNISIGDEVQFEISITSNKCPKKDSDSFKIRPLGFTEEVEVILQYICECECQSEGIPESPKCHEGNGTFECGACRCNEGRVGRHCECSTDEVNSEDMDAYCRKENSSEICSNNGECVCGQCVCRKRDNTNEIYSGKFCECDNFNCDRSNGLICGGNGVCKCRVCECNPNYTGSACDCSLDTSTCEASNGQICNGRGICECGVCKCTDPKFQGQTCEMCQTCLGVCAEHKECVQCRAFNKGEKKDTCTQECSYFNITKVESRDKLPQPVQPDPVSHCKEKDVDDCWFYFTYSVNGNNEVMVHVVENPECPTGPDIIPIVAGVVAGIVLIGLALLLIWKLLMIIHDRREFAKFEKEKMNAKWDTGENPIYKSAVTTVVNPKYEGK
Sequence of Integrin beta-1 (Homo sapiens) + Integrin alpha-4 (Homo sapiens) (P13612 whole entry, looked up): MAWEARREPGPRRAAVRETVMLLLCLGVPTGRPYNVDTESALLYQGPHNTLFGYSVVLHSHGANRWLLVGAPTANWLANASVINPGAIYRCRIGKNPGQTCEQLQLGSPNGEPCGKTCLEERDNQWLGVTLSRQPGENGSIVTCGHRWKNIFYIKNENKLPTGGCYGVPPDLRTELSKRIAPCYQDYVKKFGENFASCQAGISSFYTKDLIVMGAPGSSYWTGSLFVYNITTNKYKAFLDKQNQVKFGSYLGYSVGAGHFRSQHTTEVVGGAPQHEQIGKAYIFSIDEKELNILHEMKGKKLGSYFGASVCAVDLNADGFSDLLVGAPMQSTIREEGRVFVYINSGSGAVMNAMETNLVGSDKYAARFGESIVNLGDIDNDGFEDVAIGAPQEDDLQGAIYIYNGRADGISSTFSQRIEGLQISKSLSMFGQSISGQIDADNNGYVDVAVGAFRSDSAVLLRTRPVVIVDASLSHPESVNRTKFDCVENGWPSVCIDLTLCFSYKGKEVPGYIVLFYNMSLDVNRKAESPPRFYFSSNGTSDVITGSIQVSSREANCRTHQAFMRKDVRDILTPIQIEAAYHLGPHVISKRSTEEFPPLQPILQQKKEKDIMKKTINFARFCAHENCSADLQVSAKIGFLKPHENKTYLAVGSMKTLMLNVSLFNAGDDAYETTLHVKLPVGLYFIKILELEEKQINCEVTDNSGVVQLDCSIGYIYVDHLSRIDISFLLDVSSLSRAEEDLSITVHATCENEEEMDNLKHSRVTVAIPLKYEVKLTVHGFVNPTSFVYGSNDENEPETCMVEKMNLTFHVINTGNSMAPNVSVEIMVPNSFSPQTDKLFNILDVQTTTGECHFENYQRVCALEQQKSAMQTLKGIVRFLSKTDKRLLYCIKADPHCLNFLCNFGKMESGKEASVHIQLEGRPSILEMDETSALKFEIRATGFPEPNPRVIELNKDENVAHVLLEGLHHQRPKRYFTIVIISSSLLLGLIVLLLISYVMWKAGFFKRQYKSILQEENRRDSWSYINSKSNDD

Turning to `CCOCCCNCc1cn(-c2ccc(F)cc2F)nc1-c1ccccc1C`, the percent of DMSO control GFP in assay [1] is 103% (inactive). Also, the GFP response vs DMSO was 98.3% (inactive) in assay [2] and 93.3% (inactive) in assay [4]. Further, in [3], the percent response of DMSO control was 109% (inactive). Besides, in [5], the GFP response, % of DMSO was 102% (inactive). Also, in assay [6], the double positive events came out at 61.9%. In assay [6], the vesicle binding response is 200% (inactive). Besides, the inhibition (usually the change of the read-out against control, counted positive when it falls) in assay [7] is -1.49% (inactive); in assay [11] it was 14.5% (inactive); in assay [15], -10% (inactive). Further, the superoxide response (% of plate) in assay [8] was 101% (inactive). For the same compound, the aptamer binding inhibition in assay [9] is 1% (inactive). Further, the values for the response in [10] and in assay [12] were -8.93% (inactive) and 4.59% (inactive), respectively. The binding (% of control) in [13] was 94.2% (inactive). In addition, the efflux inhibition (fraction of control) in assay [14] was -0.07 (inactive). The differentiation response in assay [16] was -1.71% (inactive).

For the compound `CC(=O)c1cccc(NC(=O)N[C@@H](CC(C)C)C(=O)O)c1`, the percent of DMSO control GFP in [1] was 104% (inactive). For the same compound, the GFP response vs DMSO in assay [2] was 101% (inactive); in [4] it was 96.6% (inactive). Also, the percent response of DMSO control in assay [3] was 104% (inactive). The GFP response, % of DMSO in assay [5] is 104% (inactive). For the same compound, in assay [6], the double positive events worked out at 57.9%. The vesicle binding response in [6] was 230% (inactive). The inhibition in assay [7] was -9.79% (inactive); in assay [11] it was 17.6% (inactive); in assay [15], 6% (inactive). Further, the superoxide response (% of plate) in assay [8] is 109% (inactive). Further, the aptamer binding inhibition in assay [9] was -2% (inactive). Besides, the figures for the response in assay [10] and in assay [12] were -0.44% (inactive) and -2.05% (inactive), respectively. Besides, the binding (% of control) in assay [13] is 99.2% (inactive). The efflux inhibition (fraction of control) in assay [14] is 0.18 (inactive). Also, the differentiation response in [16] is 9.04% (inactive).

Consider `NC(N)=N/N=C/c1ccc(OS(=O)(=O)c2ccccc2)cc1`, for which the percent of DMSO control GFP in assay [1] is 102% (inactive). Moreover, the GFP response vs DMSO in [2] was 101% (inactive); in assay [4] it was 90.4% (inactive). In assay [3], the percent response of DMSO control was 101% (inactive). Also, in [5], the GFP response, % of DMSO was 102% (inactive). Also, the double positive events in assay [6] stood at 61.3%. The vesicle binding response in assay [6] is 141% (inactive). In addition, the inhibition in assay [7] was 17.7% (inactive); in assay [11], -0.93% (inactive); in [15] it was 11% (inactive). Besides, in assay [8], the superoxide response (% of plate) is 93.2% (inactive). Also, in [9], the aptamer binding inhibition is -12% (inactive). The response in [10] is 13.2% (inactive); in assay [12] it was -4.93% (inactive). Also, the binding (% of control) in [13] was 107% (inactive). Besides, in assay [14], the efflux inhibition (fraction of control) was -0.03 (inactive). Further, the differentiation response in assay [16] is 4.2% (inactive).

`Oc1ccccc1OCCOc1ccccc1OCCOc1ccccc1O`: the percent of DMSO control GFP in assay [1] is 100% (inactive). Moreover, the GFP response vs DMSO is 108% (inactive) in [2] and 117% (inactive) in [4]. Moreover, the percent response of DMSO control in assay [3] was 105% (inactive). Further, the GFP response, % of DMSO in assay [5] was 110% (inactive). This compound also came in with a double positive events in [6] of 62.1%. Besides, the vesicle binding response in assay [6] is 245% (inactive). For the same compound, the inhibition is 15.9% (inactive) in [7], 1.79% (inactive) in assay [11] and 6% (inactive) in assay [15]. Also, the superoxide response (% of plate) in assay [8] was 97.2% (inactive). Further, the aptamer binding inhibition in [9] is -2% (inactive). Also, the response is -15.9% (inactive) in assay [10] and -8.12% (inactive) in [12]. Moreover, the binding (% of control) in assay [13] is 112% (inactive). Moreover, in [14], the efflux inhibition (fraction of control) was -0.04 (inactive). Moreover, in assay [16], the differentiation response is -6.96% (inactive).

With `Cc1cc(O)c(C(=O)Cc2csc(C)n2)c(O)c1`, the percent of DMSO control GFP in assay [1] is 102% (inactive). The GFP response vs DMSO in assay [2] is 109% (inactive); in assay [4] it was 112% (inactive). In addition, the percent response of DMSO control in [3] is 98.2% (inactive). For the same compound, in assay [5], the GFP response, % of DMSO was 96.1% (inactive). The double positive events in assay [6] came to 56.7%. The vesicle binding response in assay [6] was 15.7% (inactive). For the same compound, the inhibition in assay [7] is 1.12% (inactive); in assay [11] it was 6.62% (inactive); in [15], 2% (inactive). Further, the superoxide response (% of plate) in assay [8] is 104% (inactive). In addition, the aptamer binding inhibition in assay [9] is 5% (inactive). The figures for the response in [10] and in assay [12] were 2.72% (inactive) and -0.65% (inactive), respectively. Also, the binding (% of control) in assay [13] is 99.5% (inactive). The efflux inhibition (fraction of control) in [14] was 0.46 (active). In addition, in [16], the differentiation response is 6.49% (inactive).
